# Calb biofilm kill – kills Candida albicans biofilms; C. albicans biofilm + clotrimazole, Alamar Blue; inhibition, % at 6 µM; hit rate 0.14% among 85,000; AID 834;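 active = inhibition above 20%; inactive = inhibition below 20%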;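 note: preformed 24 hr biofilms exposed to compound for 48 hr; 0% = biofilm without compound and 100% = blank killed by clotrimazole plus chlorhexidine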
# Smad3 inh – inhibitors of human Smad3 transcription factor binding. TR-FRET Smad3/Dy647-FoxH1 peptide binding, europium anti-His. P84022. inhibition, % at 25 µM. hit rate 0.29% among 88,000;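 active = compounds that reduce the energy-transfer binding signal between the protein and its labelled peptide by more than half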;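 note: 0% = Smad3 plus labelled peptide maximal FRET and 100% = peptide-only background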
# ERa coact inh – ER-alpha (human) coactivator binding inhibition | P03372 | AID 629 | hit rate 1.7% among 86,000 | inhibition, % at 25.6 µM | TR-FRET ER-alpha LBD / SRC-1 peptide, estradiol-bound; in the data active = inhibition above about 50%;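 note: 0% = receptor plus peptide control and 100% = peptide only without receptor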
# ERa coact pot – ER-alpha (human) coactivator binding potentiation; TR-FRET ERalpha-LBD/SRC-Cy5 coactivator binding, 2 h; 100 = basal binding, no effect; coactivator binding (% of control), % at 25.6 µM; hit rate 1.3% among 86,000; AID 639; in the data active = activity above about 200%;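 note: binding measured in presence of low estradiol as agonist stimulus; 0% = peptide alone without receptor and 100% = receptor with peptide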
# ERb coact inh – ER-beta (human) coactivator binding inhibition. inhibition, % at 25.6 µM. hit rate 1.3% among 86,000. Q92731. AID 633. TR-FRET ER-beta LBD / SRC1-Cy5 peptide binding; receptor agonist-loaded with 1 µM estradiol;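 active = compounds whose percent inhibition of the receptor-coactivator binding signal exceeds about 50% in the single-dose screen, limit read from the data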;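 note: 0% = receptor plus peptide wells without compound and 100% = peptide-only wells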
# Target sequence (Q92731 whole entry, looked up, the tested form may be a part): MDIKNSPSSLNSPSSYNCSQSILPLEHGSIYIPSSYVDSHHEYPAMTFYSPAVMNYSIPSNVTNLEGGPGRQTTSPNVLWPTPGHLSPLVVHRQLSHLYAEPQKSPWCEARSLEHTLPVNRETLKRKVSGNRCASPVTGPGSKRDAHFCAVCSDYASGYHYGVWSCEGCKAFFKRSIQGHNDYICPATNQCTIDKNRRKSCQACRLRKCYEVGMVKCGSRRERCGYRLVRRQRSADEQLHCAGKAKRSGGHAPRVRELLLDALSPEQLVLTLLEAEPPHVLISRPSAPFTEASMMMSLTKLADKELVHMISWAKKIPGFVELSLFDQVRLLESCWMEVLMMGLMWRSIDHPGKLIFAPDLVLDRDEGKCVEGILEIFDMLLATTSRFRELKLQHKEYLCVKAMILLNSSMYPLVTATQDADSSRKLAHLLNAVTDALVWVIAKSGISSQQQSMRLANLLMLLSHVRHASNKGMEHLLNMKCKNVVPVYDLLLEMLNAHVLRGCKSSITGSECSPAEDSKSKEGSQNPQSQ
# * hit, by the source's call; . = not tested or not shown; + = active, no number; [ ] = remark or other dose. Most compounds without a hit are left out; they make up all but 3.6% or so of the library.
SMILES,Calb biofilm kill,Smad3 inh,ERa coact inh,ERa coact pot,ERb coact inh
Cc1c(C)[n+](=O)c2c(n1[O-])CCCCC2,7.8,-1.5,6.0,94.3,7.1
O=C1c2cccc3cccc(c23)C(=O)N1c1ccc2ncccc2c1,8.3,3.7,71.0*[fluorescence artefact?],171.6,23.5
CC(C)C(=O)Nc1ccc2oc(-c3cc(F)c(F)cc3Cl)nc2c1,7.6,2.6,5.3,217.3*,13.0
CCC(c1nnc(SCC(=O)NCCc2ccc(Cl)cc2Cl)o1)N(C)C (centres undefined),1.4,-1.0,-7.8,102.4,-0.5
O=C(CC12CC3CC(CC(C3)C1)C2)Nc1cccc2ncccc12,-1.4,-7.5,4.4,111.5,-2.8
Cc1ccc(CN2C(=O)CCC2C(=O)NCCN2CCN(c3cccc(Cl)c3)CC2)cc1 (centres undefined),-4.9,-1.1,-71.8,108.3,-12.6
COc1cccc(C(c2sc3nc(C)nn3c2O)N2CCc3ccccc3C2)c1 (centres undefined),7.0,9.3,5.2,85.4,-6.9
CCOc1nc(C)ccc1-c1noc(-c2ccccc2OC)n1,3.7,1.0,-12.4,107.4,11.1
Cn1c(C(=O)NCCN2CCCCCC2)cc2c(=O)n(C)c3ccccc3c21,-0.8,3.6,71.9*[fluorescence artefact?],177.6,34.8
O=C(Nc1ccc(S(=O)(=O)NC2CCCC2)cc1)c1cnccn1,.,0.1,-7.5,93.0,-10.7
O=C(Nc1ccccc1N1CCOCC1)c1cc(-c2ccco2)nc2ccccc12,10.8,13.6,86.9*[fluorescence artefact?],40.3,79.0*
COc1cc(OC)cc(-c2nnc(SCC(=O)Nc3cc(C)on3)o2)c1,5.5,-14.1,-19.3,393.4*[fluorescence artefact?],-10.8
COc1ccc(-c2cc3nc(C)cc(C)n3n2)c(OC)c1,1.9,5.0,1.4,112.4,-1.3
CN1CC[C@@H](CN2c3ccccc3Sc3ccccc32)C1,.,6.6,.,.,.
CCOC(=O)C1CCN(C(=O)C2CC(=O)N(c3ccc(C)cc3)C2)CC1 (centres undefined),4.9,7.8,-6.0,99.0,2.2
CC(=O)Nc1cccc(-c2nnc(SCC(=O)n3c4c(c5ccccc53)CCCC4)n2C)c1,2.2,17.6,5.2,157.8,18.5
COc1ccc(OCC(=O)N2CCN(S(=O)(=O)c3ccc(Cl)cc3)CC2)cc1,-1.2,1.0,1.0,99.7,0.5
Cc1ccc(NC(=O)CN2C(=O)S/C(=C/c3ccc(-c4cc(C(=O)O)ccc4C)o3)C2=O)cc1C,2.5,4.3,66.1*,237.1*[fluorescence artefact?],72.6*
CCOc1ccc(C2C=C(c3ccc(C)cc3)Nc3ncnn32)cc1 (centres undefined),8.1,0.8,9.5,86.6,0.5
O=C1NCCN1CCNS(=O)(=O)c1ccc2ccccc2c1,0.8,-0.1,58.3*[fluorescence artefact?],122.4,-8.5
COc1ccc(C(=O)Nc2ccc(Cl)cc2C(=O)NCc2ccco2)cc1,7.8,10.1,3.0,131.4,9.9
Cc1cc2cc(CNC(=O)c3ccc(Br)o3)ccc2n1C,6.5,-2.6,74.0*[fluorescence artefact?],62.2,42.6
COc1ccc(CC(=O)NCc2cccs2)cc1OC,2.4,-4.0,-5.0,108.5,-9.1
CCN(CC)c1ccc2c(c1)oc(=O)c1c(Cl)cc(=O)oc12,1.5,13.0,-6.2,308.9*,-7.2
Cc1cc(N)ccc1-n1c(C)ccc1C,2.7,15.0,1.8,98.9,4.1
SMILES,Calb biofilm kill,Smad3 inh,ERa coact inh,ERa coact pot,ERb coact inh
COc1ccc(C)cc1-n1nnnc1SCC(=O)c1ccc2c(c1)OCCO2,2.6,1.1,10.2,233.2*,24.6
CC1CCC2(CC1)NC(=S)N(c1ccccc1)N2 (centres undefined),83.3*,-9.1,-4.0,87.1,-3.6
CCCc1cc2c(=O)c(-c3ccccn3)coc2cc1OC,3.5,0.1,9.0,+[fluorescence artefact?],6.6
COCCOC(=O)C1=C(C)NC(SCC(=O)NC(C)(C)C)=C(C#N)C1c1ccco1 (centres undefined),5.7,1.7,-0.9,111.0,-0.9
CN1/C(=C\C(=O)COC(=O)Cn2nnc(-c3ccccc3)n2)C(C)(C)c2ccccc21,4.4,-15.5,-2.6,291.6*,-2.7
CCOC(=O)c1nnn(-c2nonc2N)c1-c1ccc(OC)cc1,4.8,-2.5,10.3,119.0,7.3
CC1(C)CC(NC(=O)c2coc(=O)c(Br)c2)CC(C)(C)N1,-4.0,2.7,-6.5,123.1,-2.3
COc1ccc(CCNC(=O)CCC2COc3ccccc3O2)cc1OC (centres undefined),6.4,9.3,-2.1,107.5,-5.1
CCN(CC)S(=O)(=O)c1ccc(C(=O)NCc2ccc(C)cc2)cc1,2.5,-10.0,-8.1,104.6,61.5*
CCc1nnc(NC(=O)CSc2nnc(COc3cccc(C)c3)o2)s1,5.9,2.3,2.3,91.6,10.1
CCCCn1cnc2c(c1=O)c1nc3ccccc3nc1n2Cc1ccc2c(c1)OCO2,4.3,2.7,11.3,127.6,21.9
Cn1nc(CC(=O)Nc2ccc(N3CCN(C(=O)OC(C)(C)C)CC3)cc2)c2ccccc2c1=O,6.3,-0.1,72.3*[fluorescence artefact?],68.4,39.2
Cc1cc(=O)oc2cc(OCC3CC(c4ccc(N(C)C)cc4)=NO3)ccc12 (centres undefined),-3.9,-36.6,51.4*[fluorescence artefact?],153.2,26.8
CCOC(=O)N1CCC(NC(=O)Cn2ncc3c4ccccc4n(C)c3c2=O)CC1,10.2,4.4,0.7,135.7,-9.9
CCOC(=O)N1CCN(C(=O)c2ccc3c(=O)n(CCC4=CCCCC4)c(=S)[nH]c3c2)CC1,2.7,-2.0,26.2,207.5*,30.9
O=C(Nc1nc(-c2ccccn2)cs1)c1ccc(Br)s1,2.7,11.3,-11.5,472.6*,-10.6
COCCNC(=O)c1ccc(CS(=O)(=O)c2ccc(C)cc2)o1,2.6,-3.3,-6.1,125.7,3.0
CCOC(=O)C1=C(CSc2nc(C)ccc2C#N)OC(N)=C(C#N)C1c1cccc(OC)c1OC (centres undefined),8.8,9.0,-8.4,114.0,-8.5
COc1ccc2c(c1)c(=O)oc1cc3occ(C(C)(C)C)c3cc12,6.3,-9.8,39.7,105.1,29.9
CCC(C)C(NC(=O)c1ccccc1NC(=O)c1ccc(OC)cc1)C(=O)NCc1ccco1 (centres undefined),-4.5,4.9,67.5*[fluorescence artefact?],64.7,39.9
CCc1cc(=O)oc2cc(C)cc(OC(=O)c3ccco3)c12,3.0,-9.7,-4.3,102.0,-2.3
NC(N)=NC(N)=Nc1c(F)c(F)c(F)c(F)c1F,.,55.8*,.,.,.
COC(=O)c1ccc(C(=O)OC)c(NC(=O)c2cc3ccccc3o2)c1,5.5,21.3,14.8,364.4*[fluorescence artefact?],19.3
Cc1ccc(S(=O)(=O)Cc2ccc(C(=O)N3CCN(Cc4ccccc4)CC3)o2)cc1,0.1,2.5,60.7*[fluorescence artefact?],84.9,58.2*
COc1cccc2sc(Nc3nnc(-c4ccc(F)cc4)o3)nc12,4.9,3.2,65.0*,74.4,24.6
Cc1c(C(=O)NC(C)C)sc2ncn(CC(=O)N3CCC(C)CC3)c(=O)c12,0.0,-13.7,-2.3,85.5,-1.1
Cc1nc(SCn2nnc3ccccc3c2=O)c2c(C)c(C)sc2n1,1.7,11.3,64.1*[fluorescence artefact?],98.4,29.0
O=C(O)c1ccc2c(c1C(=O)O)C(=O)OC2(c1ccc(O)cc1)c1ccc(O)cc1,.,77.9*,.,.,.
COc1ccc(CCNC(=O)Cn2cnc3c(cnn3-c3ccccc3Cl)c2=O)cc1OC,-1.2,-8.2,-6.5,114.0,-0.6
CCCc1cc(=O)[nH]c(SCC(=O)N(C)C2CCS(=O)(=O)C2)n1 (centres undefined),-5.0,6.6,1.8,87.5,-4.4

# Screening results as filed in PubChem.
